From PubChem BioAssay
A selection: hits, their analogues and other compounds. The true share with any hit is near 0.39%.
EPAC2 antag: qHTS for Antagonist of cAMP-regulated guanine nucleotide exchange factor 2 (EPAC2): primary screen. 360,000 tested, 0.18% active. Rap guanine nucleotide exchange factor 4 (Homo sapiens), Q8WZA2. EPAC2 GEF exchange of Rap1B-BODIPY-GDP, fluorescence. Potency, µM (series often up to 114 µM), without a hit: top-dose activity, negative = inhibition, usual class: inhibitors; also: % is scaled to controls: 0 for no effect and ±100 for the full control effect; nearly all actives have a fitted effect of over 45% in size
EPAC2 ag: qHTS for Agonist of cAMP-regulated guanine nucleotide exchange factor 4 (EPAC2): primary screen; Rap guanine nucleotide exchange factor 4 (Homo sapiens), Q8WZA2; EPAC2 activation, biochemical qHTS; response scale: 100% = 6.5 mM cAMP response; Potency, µM (doses to about 154 µM), inactives show at the highest dose activation, hits mostly activators; 360,000 tested, 0.079% active; AID 720711, 2013; also: nearly all actives have a fitted effect of over 50% in size
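Nucleotide exchange monitored as fluorescence drop when BODIPY-GDP leaves Rap1B. Reaction: 100 nM EPAC2, 250 nM RAP1B-BODIPY-GDP, 50 uM GDP, room temperature, kinetic read over 30 min. Activity expressed relative to 6.5 mM cAMP.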
EPAC1 antag: qHTS for Antagonist of cAMP-regulated guanine nucleotide exchange factor 3 (EPAC1): primary screen; EPAC1 GEF assay, Rap1b-BODIPY-GDP exchange fluorescence; Potency, µM (top dose mostly 115 µM), without a hit: at the top dose activity change, negative = inhibition, actives largely listed as inhibitors; 360,000 tested, 0.14% active;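 also: plate controls were vehicle for no effect and positive control for full effect; nearly all actives have a fitted effect of over 50% in size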
EPAC1 agonist: qHTS for Agonist of cAMP-regulated guanine nucleotide exchange factor 3 (EPAC1): primary screen. Rap guanine nucleotide exchange factor 3 (Homo sapiens), O95398. EPAC1 agonist qHTS, biochemical assay; response scale: 100% = response to 6.5 mM cAMP. Potency, µM (highest dose often 154 µM), for inactives: top-dose activation, hits mostly activators. 360,000 tested, 0.073% active; also: nearly all actives have a fitted effect of over 60% in size
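Multi-concentration qHTS readout: loss of Rap1B-bound BODIPY-GDP fluorescence driven by 100 nM EPAC1 with excess GDP (50 uM), monitored kinetically at room temperature; agonist response expressed relative to 6.5 mM cAMP.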
An asterisk follows results filed as active. Calls follow the shape of the dose curve; as a rule, active = well fitted curve in the direction sought with a large enough effect; inconclusive = small, poorly fitted or top-dose-only effect, or another doubt; inactive = no such curve, though single readings can be large; an effect the other way counts as inactive or inconclusive. Potency is read from the fitted curve at half-maximal effect.

Results for O=C1NN(c2ccc(F)c(Cl)c2)C(=O)/C1=C\c1cccc(OC(=O)c2cccs2)c1 ?
EPAC2 antag: 1.1%; EPAC2 ag: 4.8%; EPAC1 antag: 35.5µM*; EPAC1 agonist: -13.4%

What do the screens show for `Nc1c2c(=O)[nH]c(O)cc2nn1-c1ccccc1`?
EPAC2 antag: 7.5%; EPAC2 ag: 10.4%; EPAC1 antag: 89.1µM*; EPAC1 agonist: 13.3%

What do the screens show for `COc1cccc(C(O)c2ncc(-c3cccc4ccccc34)[nH]2)c1` (centres undefined)?
EPAC2 antag: 13.1%; EPAC2 ag: 19.6%; EPAC1 antag: -19.0%; EPAC1 agonist: -5.6%

What do the screens show for `CS(=O)(=O)c1ccc2c(c1)sc1nc(=O)c(/C=C3/C=CC(=O)C(O)=C3)c(N)n12`?
EPAC2 antag: 0.1%; EPAC2 ag: 1.4%; EPAC1 antag: 50.1µM*; EPAC1 agonist: -5.4%

Results for Nc1cccc(N2C(=O)c3cccc4c(N)ccc(c34)C2=O)c1 ?
EPAC2 antag: 151.9%; EPAC2 ag: 89.1µM*; EPAC1 antag: 96.7%; EPAC1 agonist: 100µM*

How did Cc1c(CCC(=O)O)c(=O)oc2cc3occ(-c4ccc(Cl)cc4)c3cc12 do in these assays?
EPAC2 antag: -26.6%; EPAC2 ag: 0.9%; EPAC1 antag: -8.0%; EPAC1 agonist: 7.7%

What do the screens show for `Cc1[nH]n(C(N)=S)c(=O)c1C(c1ccccc1)C(C#N)C#N` (centres undefined)?
EPAC2 antag: 16.8%; EPAC2 ag: 1.3%; EPAC1 antag: 12.8%; EPAC1 agonist: -8.5%

How did C#CCOCCOCCOCCNc1nc(N2CCN(C(=O)CCCCCCCCCCNC(=O)[C@H](CCCCN)n3cc(C[C@@H](C)CC)nn3)CC2)nc(N2CCN(C(=O)CCCCCCCCCCNC(=O)[C@H](CCCN=C(N)N)n3cc(C[C@@H](C)CC)nn3)CC2)n1 do in these assays?
EPAC2 antag: inconclusive; EPAC2 ag: 11.3%; EPAC1 antag: inconclusive; EPAC1 agonist: 27.1%

What do the screens show for `CSCCC(C(=O)Nc1c(C)cccc1C)n1c(-c2cnc(C)cn2)nc2ccccc21` (centres undefined)?
EPAC2 antag: -27.4%; EPAC2 ag: 6.7%; EPAC1 antag: -19.2%; EPAC1 agonist: 1.2%

Results for CC[n+]1c(/C=C/C=C/N(C(C)=O)c2ccccc2)sc2ccccc21 ?
EPAC2 antag: 91.7%; EPAC2 ag: 100µM*; EPAC1 antag: 17.7%; EPAC1 agonist: inconclusive

How did Cc1[nH]c(=O)nc(NN=Cc2ccc(Cl)cc2)c1C(=O)Nc1ccc(Cl)cc1 do in these assays?
EPAC2 antag: 20.4%; EPAC2 ag: 31.6µM*; EPAC1 antag: 2.2%; EPAC1 agonist: -5.4%

How did COc1cc(Cl)cc2c1Sc1ccccc1/C2=C/CCN(C)C do in these assays?
EPAC2 antag: -3.3%; EPAC2 ag: 10.7%; EPAC1 antag: -1.6%; EPAC1 agonist: 0.4%

How did CCNc1ccc2noc3c2c1C(=O)c1ccccc1-3 do in these assays?
EPAC2 antag: 152.0%; EPAC2 ag: 89.1µM*; EPAC1 antag: 415.0%; EPAC1 agonist: 112µM*

How did Cc1cccnc1C(NC(=O)C1CCN(Cc2cn(C)c3ccccc23)CC1)c1ccc(Cl)cc1 (centres undefined) do in these assays?
EPAC2 antag: 5.9%; EPAC2 ag: 10.0%; EPAC1 antag: -20.1%; EPAC1 agonist: -15.3%

How did COc1cc(/C=C/[N+](=O)[O-])ccc1OCc1cccc(C(=O)O)c1 do in these assays?
EPAC2 antag: 22.4µM*; EPAC2 ag: 17.8%; EPAC1 antag: inconclusive; EPAC1 agonist: 8.3%

Results for COc1cc(/C=C2/SC(=S)N(Cc3ccccc3)C2=O)ccc1OS(C)(=O)=O ?
EPAC2 antag: 0.1%; EPAC2 ag: 19.5%; EPAC1 antag: -25.8%; EPAC1 agonist: 6.4%

What do the screens show for `C=CCOc1ccc(/C=C2\SC(=S)N(NS(=O)(=O)c3ccc(C)cc3)C2=O)cc1`?
EPAC2 antag: -25.9%; EPAC2 ag: -7.9%; EPAC1 antag: 50.1µM*; EPAC1 agonist: -4.5%

What do the screens show for `CCOC(=O)[C@]12CCCC=C1N(CCc1ccc(OC)c(OC)c1)C(=O)[C@H](CC(=O)N1CCSCC1)C2`?
EPAC2 antag: 3.0%; EPAC2 ag: 4.8%; EPAC1 antag: -4.5%; EPAC1 agonist: 10.8%

How did O=C1NC(=S)S/C1=C\c1ccc(SCc2ccccc2)o1 do in these assays?
EPAC2 antag: inconclusive; EPAC2 ag: 13.6%; EPAC1 antag: 22.4µM*; EPAC1 agonist: 19.0%

Results for Cc1ccc(/C=C2\SC(=S)N(NS(=O)(=O)c3ccc(C)cc3)C2=O)cc1 ?
EPAC2 antag: 44.7µM*; EPAC2 ag: -3.2%; EPAC1 antag: inconclusive; EPAC1 agonist: 11.2%

What do the screens show for `CCOC(=O)C1=C[C@@H](C2CCCC2)N(S(=O)(=O)c2ccc([N+](=O)[O-])cc2)[C@H]1c1ccccc1`?
EPAC2 antag: -4.7%; EPAC2 ag: 4.3%; EPAC1 antag: 5.7%; EPAC1 agonist: -5.6%

What do the screens show for `Nc1ccc2c3c(cccc13)C(=O)N(c1ccccc1)C2=O`?
EPAC2 antag: 420.7%; EPAC2 ag: 100µM*; EPAC1 antag: 454.2%; EPAC1 agonist: 100µM*

Results for O=C1c2cccc3c(N4CCCCC4)ccc(c23)C(=O)N1c1ccc(O)cc1 ?
EPAC2 antag: 100.6%; EPAC2 ag: 89.1µM*; EPAC1 antag: 14.1%; EPAC1 agonist: 11.0%

How did O=C(O)C(Cc1c[nH]c2ccccc12)NS(=O)(=O)c1cccc(Cl)c1Cl (centres undefined) do in these assays?
EPAC2 antag: 44.7µM*; EPAC2 ag: 10.6%; EPAC1 antag: -14.3%; EPAC1 agonist: 1.7%

What do the screens show for `O=C(OCc1ccccc1)N1CCC2CC1c1ccc(N3CCNCC3)cc12` (centres undefined)?
EPAC2 antag: 6.1%; EPAC2 ag: 2.8%; EPAC1 antag: -24.1%; EPAC1 agonist: 9.0%

Results for COc1ccc(C(C)=O)cc1COc1ccc(F)cc1 ?
EPAC2 antag: 56.2µM*; EPAC2 ag: 13.6%; EPAC1 antag: -29.9%; EPAC1 agonist: 14.6%

What do the screens show for `CN(C)CC/C=C1/c2ccccc2Sc2c(O)cc(Cl)cc21`?
EPAC2 antag: 35.5µM*; EPAC2 ag: 10.0%; EPAC1 antag: -0.8%; EPAC1 agonist: 0.8%

How did CCc1ccc(S(=O)(=O)/N=C2\C=C(Nc3ccc(O)cc3)C(=O)c3ccccc32)cc1 do in these assays?
EPAC2 antag: -23.6%; EPAC2 ag: 10.8%; EPAC1 antag: inconclusive; EPAC1 agonist: -2.8%

How did CCOC(=O)c1sc2nc3c(SCC(=O)O)cc(C(=O)c4ccccc4O)cn3c(=O)c2c1C do in these assays?
EPAC2 antag: 11.1%; EPAC2 ag: 2.7%; EPAC1 antag: -0.7%; EPAC1 agonist: 4.5%

How did Cc1ccc(Sc2ccc(S(=O)(=O)Nc3ccc(C(=O)O)cc3)cc2)cc1C do in these assays?
EPAC2 antag: inconclusive; EPAC2 ag: -2.5%; EPAC1 antag: 70.8µM*; EPAC1 agonist: -6.1%

Results for CC(C)c1cccc(-c2csc(C(C)(O)c3ccncc3)n2)c1 (centres undefined) ?
EPAC2 antag: -28.2%; EPAC2 ag: 11.0%; EPAC1 antag: -12.6%; EPAC1 agonist: -0.6%
